According to the supplement of paper PMC10849652:
Targets with a hit are over-represented here; the source holds about 7,900 in all. About 0.6% of all pairs of compound and target were hits. Unmarked numbers belong to inactive results.

What was measured:
Experiment in all cases: log2 fold change, soluble protein after heating vs DMSO (PISA); higher = thermal stabilisation; K562 cells, 10 uM, 30 min; active = over 0.2 and 3.5 SD of the protein, either way, in both replicates (recomputed)
[1] = compound: COC1=CC=C(C=C1)CN2C=CC3=C2C=C(C=C3)C(=O)NO
Summary of the method: (§1)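 K562 cells (2×10^6 cells/mL) were treated with 10 μM compound for 30 min, and aliquots were heated for 3 min over 48°C-58°C. Pooled aliquots were extracted in PBS with 0.5% NP-40 at 4°C, and the supernatant after 21,000xg for 90 min was measured by TMTpro 16plex LC-MS/MS with channel sums equalised. Reported thermal stability, relative to control samples and from duplicates, is a log2 fold change.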

filanesib = compound: CON(C)C(=O)N1N=C(c2cc(F)ccc2F)S[C@@]1(CCCN)c1ccccc1 [filanesib]
Summary of the method: as §1

zotarolimus = compound: CO[C@H]1C[C@@H]2CC[C@@H](C)[C@@](O)(O2)C(=O)C(=O)N2CCCC[C@H]2C(=O)O[C@H]([C@H](C)C[C@@H]2CC[C@H](n3cnnn3)[C@H](OC)C2)CC(=O)[C@H](C)/C=C(\C)[C@@H](O)[C@@H](OC)C(=O)[C@H](C)C[C@H](C)/C=C/C=C/C=C/1C [zotarolimus]
Summary of the method: as §1

idasanutlin = compound: COc1cc(C(=O)O)ccc1NC(=O)[C@@H]1N[C@@H](CC(C)(C)C)[C@](C#N)(c2ccc(Cl)cc2F)[C@H]1c1cccc(Cl)c1F [idasanutlin]
Summary of the method: as §1

alisertib = compound: COc1cc(Nc2ncc3c(n2)-c2ccc(Cl)cc2C(c2c(F)cccc2OC)=NC3)ccc1C(=O)O [alisertib]
Summary of the method: as §1

[2] = compound: COc1cc2nc(-c3cc(F)ccc3O)nc(N[C@@H]3CNC[C@H]3C(C)(C)O)c2cc1OC
Summary of the method: as §1

[3] = compound: COc1cccc2cc(-c3nc([C@H]4CC[C@H](C(=O)O)CC4)n4ncnc(N)c34)[nH]c12
Summary of the method: as §1

lapatinib = compound: CS(=O)(=O)CCNCc1ccc(-c2ccc3ncnc(Nc4ccc(OCc5cccc(F)c5)c(Cl)c4)c3c2)o1 [lapatinib]
Summary of the method: as §1

gefitinib = compound: COc1cc2ncnc(Nc3ccc(F)c(Cl)c3)c2cc1OCCCN1CCOCC1 [gefitinib]
Summary of the method: as §1

pictilisib = compound: CS(=O)(=O)N1CCN(Cc2cc3nc(-c4cccc5[nH]ncc45)nc(N4CCOCC4)c3s2)CC1 [pictilisib]
Summary of the method: as §1

Chain of UniProt Q9NYP7 (Q9NYP7 whole entry, looked up): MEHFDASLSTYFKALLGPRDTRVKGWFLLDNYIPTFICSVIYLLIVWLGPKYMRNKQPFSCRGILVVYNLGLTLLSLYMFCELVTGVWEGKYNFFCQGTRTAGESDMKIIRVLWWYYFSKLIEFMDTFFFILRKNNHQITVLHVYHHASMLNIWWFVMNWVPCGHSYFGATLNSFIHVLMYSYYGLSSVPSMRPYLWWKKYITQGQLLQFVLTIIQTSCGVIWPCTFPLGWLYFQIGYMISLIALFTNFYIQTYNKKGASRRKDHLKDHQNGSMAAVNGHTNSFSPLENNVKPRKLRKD
Chain of UniProt Q96FC9 (Q96FC9 whole entry, looked up): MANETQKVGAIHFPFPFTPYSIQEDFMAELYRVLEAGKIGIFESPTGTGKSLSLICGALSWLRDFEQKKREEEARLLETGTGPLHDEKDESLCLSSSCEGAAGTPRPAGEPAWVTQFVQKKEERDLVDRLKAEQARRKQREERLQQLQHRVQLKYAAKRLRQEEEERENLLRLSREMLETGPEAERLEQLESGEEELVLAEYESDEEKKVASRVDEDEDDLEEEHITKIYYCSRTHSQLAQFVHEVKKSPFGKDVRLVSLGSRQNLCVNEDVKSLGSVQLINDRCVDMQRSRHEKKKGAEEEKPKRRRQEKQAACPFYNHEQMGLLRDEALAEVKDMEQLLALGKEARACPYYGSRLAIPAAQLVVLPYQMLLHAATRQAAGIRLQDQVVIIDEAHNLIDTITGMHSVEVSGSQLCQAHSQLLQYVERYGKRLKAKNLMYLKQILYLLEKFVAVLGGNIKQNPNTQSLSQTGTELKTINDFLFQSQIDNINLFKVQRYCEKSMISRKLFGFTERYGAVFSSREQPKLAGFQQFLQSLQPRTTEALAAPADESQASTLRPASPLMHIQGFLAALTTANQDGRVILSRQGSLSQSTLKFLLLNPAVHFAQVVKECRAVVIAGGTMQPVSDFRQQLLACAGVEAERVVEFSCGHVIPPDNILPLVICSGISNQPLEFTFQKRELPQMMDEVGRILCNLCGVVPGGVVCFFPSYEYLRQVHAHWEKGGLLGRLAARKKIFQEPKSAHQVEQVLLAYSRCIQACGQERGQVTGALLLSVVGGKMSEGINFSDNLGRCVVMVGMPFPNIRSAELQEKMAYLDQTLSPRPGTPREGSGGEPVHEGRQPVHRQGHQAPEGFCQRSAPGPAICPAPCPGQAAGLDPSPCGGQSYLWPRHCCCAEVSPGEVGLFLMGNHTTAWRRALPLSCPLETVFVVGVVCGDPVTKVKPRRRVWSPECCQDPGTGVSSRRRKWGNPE
Chain of UniProt P0CG12 (P0CG12 whole entry, looked up): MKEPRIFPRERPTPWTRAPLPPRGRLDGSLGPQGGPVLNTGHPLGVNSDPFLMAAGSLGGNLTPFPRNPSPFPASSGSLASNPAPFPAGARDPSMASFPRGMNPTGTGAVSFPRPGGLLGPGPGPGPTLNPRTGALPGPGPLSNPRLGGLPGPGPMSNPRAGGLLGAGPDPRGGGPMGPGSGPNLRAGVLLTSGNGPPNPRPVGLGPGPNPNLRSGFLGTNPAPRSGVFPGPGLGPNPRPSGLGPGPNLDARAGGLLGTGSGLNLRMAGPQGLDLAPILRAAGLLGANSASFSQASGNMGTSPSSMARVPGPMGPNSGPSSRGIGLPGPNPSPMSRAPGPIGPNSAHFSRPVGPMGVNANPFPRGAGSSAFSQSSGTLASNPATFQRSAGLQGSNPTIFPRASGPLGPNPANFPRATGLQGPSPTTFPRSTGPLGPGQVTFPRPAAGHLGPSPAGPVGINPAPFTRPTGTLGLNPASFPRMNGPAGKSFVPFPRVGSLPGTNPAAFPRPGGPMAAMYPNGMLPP
Chain of UniProt Q6P3W2 (Q6P3W2 whole entry, looked up): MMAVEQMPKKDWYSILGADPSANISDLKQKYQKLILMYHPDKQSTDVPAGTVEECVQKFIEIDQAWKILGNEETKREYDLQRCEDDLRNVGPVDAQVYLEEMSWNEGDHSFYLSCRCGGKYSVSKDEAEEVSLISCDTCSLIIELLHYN
Chain of UniProt Q4LDG9 (Q4LDG9 whole entry, looked up): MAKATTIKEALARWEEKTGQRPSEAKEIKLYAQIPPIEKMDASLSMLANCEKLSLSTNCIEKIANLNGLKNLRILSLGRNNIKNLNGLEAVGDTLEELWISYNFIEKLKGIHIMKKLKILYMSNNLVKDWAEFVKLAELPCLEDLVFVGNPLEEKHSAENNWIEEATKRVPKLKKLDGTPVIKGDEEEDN
Chain of UniProt Q9Y6B2 (Q9Y6B2 whole entry, looked up): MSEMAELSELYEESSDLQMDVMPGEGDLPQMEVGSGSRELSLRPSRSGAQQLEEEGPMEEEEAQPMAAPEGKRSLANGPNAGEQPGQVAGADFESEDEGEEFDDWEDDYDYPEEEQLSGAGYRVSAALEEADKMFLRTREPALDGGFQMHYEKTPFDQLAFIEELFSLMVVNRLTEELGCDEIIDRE
Chain of UniProt Q8TEH3 (Q8TEH3 whole entry, looked up): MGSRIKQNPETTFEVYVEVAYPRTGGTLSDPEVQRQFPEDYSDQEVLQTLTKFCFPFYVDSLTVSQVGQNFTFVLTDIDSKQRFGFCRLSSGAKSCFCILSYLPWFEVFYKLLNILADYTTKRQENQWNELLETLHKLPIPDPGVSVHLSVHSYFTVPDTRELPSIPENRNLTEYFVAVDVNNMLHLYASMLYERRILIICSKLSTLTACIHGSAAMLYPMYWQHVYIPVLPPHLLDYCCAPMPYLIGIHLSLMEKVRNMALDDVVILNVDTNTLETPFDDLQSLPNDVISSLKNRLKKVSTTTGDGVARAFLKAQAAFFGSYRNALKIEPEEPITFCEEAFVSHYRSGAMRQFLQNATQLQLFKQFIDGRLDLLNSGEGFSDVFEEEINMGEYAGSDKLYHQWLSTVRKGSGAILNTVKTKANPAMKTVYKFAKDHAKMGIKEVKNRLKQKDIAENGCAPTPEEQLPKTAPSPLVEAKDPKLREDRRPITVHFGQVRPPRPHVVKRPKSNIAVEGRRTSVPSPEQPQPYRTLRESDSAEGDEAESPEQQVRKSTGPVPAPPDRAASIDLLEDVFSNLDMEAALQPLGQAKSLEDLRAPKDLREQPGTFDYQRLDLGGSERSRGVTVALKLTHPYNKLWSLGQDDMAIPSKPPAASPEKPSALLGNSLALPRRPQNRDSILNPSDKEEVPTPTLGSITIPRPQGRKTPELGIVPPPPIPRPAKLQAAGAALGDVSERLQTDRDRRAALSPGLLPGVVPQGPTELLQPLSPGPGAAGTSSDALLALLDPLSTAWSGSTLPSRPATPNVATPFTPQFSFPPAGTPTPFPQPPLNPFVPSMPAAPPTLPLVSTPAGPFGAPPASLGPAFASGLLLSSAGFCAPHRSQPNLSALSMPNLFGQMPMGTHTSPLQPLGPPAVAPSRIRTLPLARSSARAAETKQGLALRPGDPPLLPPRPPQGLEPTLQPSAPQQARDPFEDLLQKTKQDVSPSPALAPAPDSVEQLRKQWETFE
Chain of UniProt Q15910 (Q15910 whole entry, looked up): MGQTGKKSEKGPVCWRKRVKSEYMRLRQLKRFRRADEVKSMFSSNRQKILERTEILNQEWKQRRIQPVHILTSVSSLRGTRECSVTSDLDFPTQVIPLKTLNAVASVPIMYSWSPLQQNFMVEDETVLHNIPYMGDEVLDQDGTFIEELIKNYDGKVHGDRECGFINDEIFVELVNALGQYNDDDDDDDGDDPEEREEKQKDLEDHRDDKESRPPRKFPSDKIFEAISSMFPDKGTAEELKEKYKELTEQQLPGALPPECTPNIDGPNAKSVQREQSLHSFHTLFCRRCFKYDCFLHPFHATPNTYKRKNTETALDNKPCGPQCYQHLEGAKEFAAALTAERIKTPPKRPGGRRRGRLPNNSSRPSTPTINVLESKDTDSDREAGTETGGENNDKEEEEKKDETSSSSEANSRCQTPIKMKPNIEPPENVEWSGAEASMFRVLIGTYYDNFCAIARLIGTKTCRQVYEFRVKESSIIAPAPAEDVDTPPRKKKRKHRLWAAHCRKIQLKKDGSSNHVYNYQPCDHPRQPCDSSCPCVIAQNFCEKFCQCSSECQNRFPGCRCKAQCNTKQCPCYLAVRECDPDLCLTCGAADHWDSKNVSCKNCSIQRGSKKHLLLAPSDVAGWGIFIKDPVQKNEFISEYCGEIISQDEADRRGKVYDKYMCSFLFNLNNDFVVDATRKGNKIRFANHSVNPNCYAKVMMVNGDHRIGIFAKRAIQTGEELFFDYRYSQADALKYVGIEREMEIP
Chain of UniProt O00418 (O00418 whole entry, looked up): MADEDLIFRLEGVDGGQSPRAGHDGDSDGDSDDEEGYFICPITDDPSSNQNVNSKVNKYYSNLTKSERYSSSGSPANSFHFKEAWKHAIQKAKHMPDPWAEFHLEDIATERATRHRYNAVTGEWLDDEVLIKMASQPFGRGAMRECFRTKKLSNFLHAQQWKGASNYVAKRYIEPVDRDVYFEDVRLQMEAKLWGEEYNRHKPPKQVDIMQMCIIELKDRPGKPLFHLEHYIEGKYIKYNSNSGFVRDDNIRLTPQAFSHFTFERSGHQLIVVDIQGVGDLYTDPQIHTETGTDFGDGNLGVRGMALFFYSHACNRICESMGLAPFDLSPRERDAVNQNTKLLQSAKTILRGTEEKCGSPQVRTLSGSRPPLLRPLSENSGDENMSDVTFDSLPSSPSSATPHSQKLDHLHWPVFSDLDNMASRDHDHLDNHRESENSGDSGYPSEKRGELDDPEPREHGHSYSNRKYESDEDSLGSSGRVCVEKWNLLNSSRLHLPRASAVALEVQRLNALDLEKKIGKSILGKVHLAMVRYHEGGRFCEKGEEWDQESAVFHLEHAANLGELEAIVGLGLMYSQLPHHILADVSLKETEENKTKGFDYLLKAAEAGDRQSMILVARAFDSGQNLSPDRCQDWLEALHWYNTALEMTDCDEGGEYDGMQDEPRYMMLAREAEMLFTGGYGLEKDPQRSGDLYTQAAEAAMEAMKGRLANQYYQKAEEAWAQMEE

Target	log2 fold change [1]	log2 fold change (filanesib)	log2 fold change (zotarolimus)	log2 fold change (idasanutlin)	log2 fold change (alisertib)	log2 fold change [2]	log2 fold change [3]	log2 fold change (lapatinib)	log2 fold change (gefitinib)	log2 fold change (pictilisib)
EZH2 isoform 2 (UniProt Q15910)	-0.105	-0.113	-0.073	0.073	-0.209	-0.129	-0.144	0.112		
ERLIN1 (UniProt O75477)	-0.013	0.031	0.037	0.128	-0.092	-0.075	-0.14	0.006	-0.051	-0.107
DDX27 (UniProt Q96GQ7)	0.091	0.278	0.071	0.246	0.415		-0.138		0.044	0.061
DOCK8 (UniProt Q8NF50)	0.475	0.464	0.083	0.217	-0.029		-0.428		0.006	-0.337
EEA1 (UniProt Q15075)	0.041	-0.012	-0.028	0.017	-0.031	0.002	0.036	0.021	0.007	0
ELF1 (UniProt P32519)	0.001	0.028	-0.019	0.089		-0.297		-0.12	0.01	
DNAJC24 (UniProt Q6P3W2)	-0.06	0.199	0.004		0.045	-0.111	-0.112	0.034	0.018	
ESS2 (UniProt Q96DF8)	-0.022	0.046	-0.019	0.052	-0.125	-0.037	0.005	0.073	-0.088	-0.083
DCAF12 (UniProt Q5T6F0)		-0.037			0.073		0.036			0.16
ERF (UniProt P50548)		0.328								0.148
EEF2K (UniProt O00418)			0.021		0.031	-0.062	-0.896 (active)	-0.017		-0.014
EEF1D isoform 3 (UniProt P29692)					-0.067		-0.105			
DCAF4 (UniProt Q8WV16)		0.018			-0.076		0.005		-0.012	0.074
CTNNBL1 (UniProt Q8WYA6)						-0.008		-0.581		
DENND1A isoform 6 (UniProt Q8TEH3)	0.154					-0.18		0.06		
DOLPP1 (UniProt Q86YN1)	-0.05		-0.003	-0.043	-0.022	0.129	0.011	-0.07	0.013	
EHBP1 (UniProt Q8NDI1)			-0.02	0.031	0.025		0.086			0.057
DENND10 (UniProt Q8TCE6)		-0.133	-0.017	0.003	-0.065	0.114	-0.05	-0.021	0.1	
DNAL1 (UniProt Q4LDG9)	0.009		0.024	-0.098						
DDX46, A0A0C4DG89					-0.083		0.032		0.261	
DDX11 (UniProt Q96FC9)	-0.069	0.144		-0.05	0.088	0.047	0.437 (active)	-0.045	-0.009	
EDRF1 (UniProt Q3B7T1)		0.052	0.419 (active)		-0.033		0.044			0.244
CTSS (UniProt P25774)	0.019	0.051	-0.081							-0.043
EGR1 (UniProt P18146)		0.463	0.125	0.164	-0.54	-0.24	0.079	0.067	-0.183	-0.362

Target	log2 fold change [1]	log2 fold change (filanesib)	log2 fold change (zotarolimus)	log2 fold change (idasanutlin)	log2 fold change (alisertib)	log2 fold change [2]	log2 fold change [3]	log2 fold change (lapatinib)	log2 fold change (gefitinib)	log2 fold change (pictilisib)
FAM207A (UniProt Q9NSI2)	-0.034	0.238		0.009	0.238	0.108	-0.146	0.041	-0.124	-0.097
DLK1 (UniProt P80370)	-0.021		-0.095							
DEGS1 (UniProt O15121)		-0.048	0.027	0.039	0.028	-0.013	-0.018	-0.034	-0.002	0
DBNL (UniProt Q9UJU6)			-0.324							
DERPC (UniProt P0CG12)	-0.016				0.021		0.086		0.099	-0.107
EPHB4 (UniProt P54760)		0.134			-0.017	0.395	-0.937 (active)	0.08		
EIF3J isoform 2 (UniProt O75822)	-0.099	0.013		0.107	-0.074	0.051	0.02	-0.116	0.047	
FAM117B (UniProt Q6P1L5)	0.053		0.007	-0.062						0.208
EID1 (UniProt Q9Y6B2)		0.119			0.024	0.015	-0.239	-0.097	-0.031	0.3
FAM160A2 isoform 2 (UniProt Q8N612)	-0.082		0.067		0.031		0.103		0.158	-0.056
ENTPD7 (UniProt Q9NQZ7)	-0.031	-0.268			-0.054	0.06	0.03	0.099	-0.026	
ELOVL7 (UniProt A1L3X0)			0.012	-0.118						
F2RL3 (UniProt Q96RI0)			-0.075	-0.017		0.017		0.029		
ELMO1 (UniProt Q92556)	-0.108	0.072			0.212		0.08		0.017	
DHPS (UniProt M0R1T2)		-0.057								
CYP24A1 (UniProt Q07973)	0.1			0.039	-0.095	0.091	-0.306	0.067	-0.044	-0.059
DOP1A (UniProt Q5JWR5)					-0.013		0.02			
EIF2AK3 (UniProt Q9NZJ5)	0.135		-0.06	-0.039	-0.141	0.201	0.078	0.146	-0.161	-0.233
ELOVL5 isoform 2 (UniProt Q9NYP7)		-0.157	-0.041	-0.224	-0.026	-0.05	0	0.094	-0.142	0
DDB1 isoform 2 (UniProt Q16531)		0.077								0.094
ENTR1 (UniProt Q96C92)						-0.065		0.075		
EIF4G1 (UniProt Q04637)			-0.118	0.071						-0.307
DNAJB1 (UniProt M0R128)			-0.062							
FAM135A (UniProt Q9P2D6)		0.13							0.052	
